From PubChem
This is a sample that favours compounds with a hit; in the whole collection about 2% have one here.
Yp Topo-I inh: inhibitors of Yersinia pestis topoisomerase I | Y. pestis Topo-I cleavage product accumulation, plate reader | activity, % at 10 µM | hit rate 0.064% among 360,000; in the data active = activity above about 50%, passing the limit was not always enough
PrPC TRFRET: cell surface PrPC inhibition, primary TR-FRET screen | TR-FRET read-out | hit rate 0.43% among 370,000 | P04156 | AID 720596 | inhibition, % at 13.8 µM; in the data active = inhibition above about 24%; also: 0% = median of the test wells and 100% = reference compound wells
PfHsp40 yeast: rescue of PfHsp40-mediated yeast toxicity | AID 504582 | S. cerevisiae expressing PfHsp40, growth rescue, ATP luminescence | hit rate 0.68% among 340,000 | growth rescue, % at 12.5 µM; in the data active = growth rescue above about 28%, passing the limit was not always enough;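 also: yeast W303a lacking pdr1 and pdr3 grown in galactose medium; growth measured after three days at 30 °C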
PrP 5UTR inh: suppresses PrP 5' UTR mRNA reporter expression | cell-based PrP 5' UTR mRNA reporter, plate reader | inhibition, % (concentration not given with the values) | hit rate 0.35% among 340,000 | AID 488862; in the data active = inhibition above about 52%; also: 0 = median of the neutral control wells
BJeLR viability: BJeLR cell viability loss. BJeLR (HRASV12) viability, CellTiter-Glo ATP luminescence, 48 h. inhibition, % (no concentration beside the values). hit rate 0.17% among 300,000; in the data active = inhibition above about 50%
CCHF vOTU inh: blocks the CCHF virus ovarian tumor domain protease | CCHFV vOTU protease, Pep-AMC fluorescence | inhibition, % at 11.5 µM | hit rate 0.55% among 370,000; in the data active = inhibition above about 30%; also: 0% = vehicle wells with enzyme and 100% = no enzyme wells
* = called active by the depositor; ? = inconclusive; · = no result given.

SMILES	Yp Topo-I inh	PrPC TRFRET	PfHsp40 yeast	PrP 5UTR inh	BJeLR viability	CCHF vOTU inh
CC(Oc1ccc(F)cc1)C(=O)Nc1ccccc1N1CCCCC1 (stereo not drawn)	65.2*	3.9	1.6	-10.9	-4.2	-2.1
Cc1cc(/C=N/n2cnnc2)c(C)n1-c1ccc(OCc2ccc(F)cc2)cc1	17.7	20.5	103.4*	-29.8	13.4	3.6
COC(=O)[C@]12C[C@H](CC(=O)NCCCCc3ccccc3)C(=O)N(Cc3ccc4c(c3)OCO4)C1=C[C@H](C(C)C)O[C@@H]2C1CC1	·	-3.5	·	·	·	15.2
CN(C)c1cccc2c(S(=O)(=O)NCC3CCN(C(=O)C(=O)c4cccs4)CC3)cccc12	·	-1.0	·	·	·	14.4
CCC(Oc1ccccc1)C(=O)Nc1ncc([N+](=O)[O-])s1 (stereo not drawn)	-2.3	-6.9	166.2*	-22.8	-10.6	17.9
COc1ccc(NC(=O)Cn2nnc(-c3ccccc3NC(=O)c3cccs3)n2)cc1	20.0	9.7	64.7*	-18.2	20.1	1.3
COc1ccc(C(=O)N2CCC[C@@H]2C(=O)N2CCC[C@@H]2C(=O)NCc2ccccc2)cc1F	·	-6.6	·	·	·	1.6
CCc1cc2cc(C)c(C)cc2nc1SCC(=O)Nc1cc(C)on1	-0.1	-1.1	-0.4	-1.2	5.0	2.6
COc1cc(SC)ccc1C(=O)Nc1ccc(C)cc1	17.8	-9.0	146.7*	-67.3	·	5.0
Cc1ccc(C(=O)CNc2cccc(Cl)c2)cc1	65.1*	-1.8	-0.9	-21.5	5.1	3.5
O=C(NN=Cc1cccc(OCc2ccccc2)c1)c1cc(-c2ccc(Cl)cc2)n[nH]1	·	13.2	·	·	·	3.9
COc1cccc(CNC(=O)CSc2ccc(-c3ccco3)nn2)c1	2.7	4.5	1.0	1.1	-1.7	-13.4
S=C(NN=C(c1ccccc1)c1ccccn1)N(Cc1ccccn1)Cc1ccccn1	29.3	13.4	135.0*	8.9	·	22.0
Oc1ccc(C=NNc2ccccn2)c(O)c1	-4.5	23.0	-0.8	4.9	·	23.7
O=C(Nc1ccccc1)Nc1cc(Cl)cc(Cl)c1	-7.2	13.0	1.9	-27.9	-4.2	3.4
CCCCCN=C(N)N/N=C/c1c[nH]c2ccc(OC)cc12	-10.0	7.2	-2.8	-9.4	69.6*	17.6
CCCOC(=O)c1ccc(NC(=O)CC(C)(C)C)cc1	5.9	11.4	51.7*	-115.9	-4.7	10.0
Cn1cc(C(=O)OCC(=O)NC2(C#N)CCCC2)c2ccccc21	-1.2	-4.0	65.7*	-17.9	·	-0.7
N#Cc1c2ccc(O)cc2n2ccccc12	-19.1	-7.3	55.2*	-6.6	5.2	-27.7
CCOC(=O)CCCNC(=O)OC1CC2CC1[C@H]1CCCCN1[C@H]2C (stereo partly drawn)	·	-6.4	·	·	·	-4.9
O=C(CSc1ccc(Cl)cc1)N1CCN(c2c(Cl)cccc2[N+](=O)[O-])CC1	?	-5.1	66.2*	-15.0	9.0	-2.6
O=C(NN=C(c1ccccc1)c1ccccn1)c1ccccc1	13.6	3.1	44.4*	11.3	·	10.0
COc1ccc(-c2cc3nc4n(c(=O)c3s2)CCC4)cc1	0.9	-13.6	3.5	34.7	24.9	-91.7
CCN1CCN(Cc2oc(CO)cc(=O)c2O)CC1	-0.8	-5.6	0.3	-24.6	0.9	-2.7
CC(CNC(=O)C1CCCCC1)NC(=O)C1CCCCC1 (stereo not drawn)	3.2	-7.2	80.4*	0.7	7.9	7.1
SMILES	Yp Topo-I inh	PrPC TRFRET	PfHsp40 yeast	PrP 5UTR inh	BJeLR viability	CCHF vOTU inh
Cc1ccc2cc(C(c3nnnn3Cc3ccccc3)N3CCc4ccccc43)c(=O)[nH]c2c1C (stereo not drawn)	21.3	26.0*	0.4	-11.5	-1.7	13.4
CCCCCCC(=O)Oc1cccc(C2=CC(=O)CC(C)(C)C2=O)c1	54.8*	-2.3	·	·	·	19.1
C=C1C(=O)O[C@H]2C[C@@H](C)[C@@H]3C=CC(=O)[C@@]3(C)C[C@H]12	·	26.1*	·	·	27.3	10.8
COc1ccc(NC(=O)CN(C)C(=O)/C=C/c2ccc(S(=O)(=O)N3CCCCCC3)cc2)cc1	76.7*	-5.3	4.7	-1.2	-7.4	6.1
O=C(NCCN1CCC(Cc2ccccc2)CC1)C1CCCN(S(=O)(=O)c2ccccc2[N+](=O)[O-])C1 (stereo not drawn)	·	-17.7	·	·	·	-1.7
COC(=O)C1=C(c2ccc(-c3ccccc3)c(F)c2)C[C@@H]2CC[C@H]1N2C(=O)N1CCCC1	36.6	7.9	28.6*	-11.8	·	10.1
CCOC(=O)C1(C(=O)OCC)N=C(c2ccccc2)C=C1c1ccccc1	·	-2.5	·	·	·	6.6
COc1cc(OC)nc(Nc2nc(C(N)c3ccccc3Cl)cs2)n1 (stereo not drawn)	28.6	0.0	·	·	·	2.8
COc1ccc2[nH]c(=O)c(CN(Cc3cccs3)S(=O)(=O)c3cccc4nsnc34)cc2c1	9.6	1.3	0.2	-45.3	52.5*	-17.6
CCOc1ccc(-n2c(COc3ccccc3)nnc2SCC(=O)Nc2ccc3c(c2)OCCO3)cc1	·	5.0	·	·	·	13.5
O=C(OC12CCCN(C1)/C(=C/c1cccc(Cl)c1)C2)C1CCCC1 (stereo not drawn)	·	-0.6	·	·	·	3.1
CN1C(=O)C2(OCC(C)([N+](=O)[O-])CO2)c2ccccc21 (stereo not drawn)	1.0	11.5	-1.3	-4.1	-12.0	-5.5
CC1CCN(C(=O)c2ccc3c(c2)C(=O)c2ccccc2-3)CC1	21.3	-3.0	·	·	·	-4.8
COc1cccc(C2CC=C(C(=O)O)CN2S(=O)(=O)c2ccc(C)cc2)c1 (stereo not drawn)	·	-5.0	·	·	·	1.6
S=C(Nc1ccc(Cl)c(Cl)c1)Nc1nnc(-c2ccncc2)s1	·	10.8	·	·	·	·
Cc1ccc(NC(=O)CSc2nnc(-c3cc(C)[nH]n3)n2N)cc1	-1.4	3.7	-0.2	-12.5	-11.4	7.6
CCOC(=O)[C@]12CCCC=C1N(Cc1ccc(OC)cc1)C(=O)[C@@H]2CC(=O)NCCCN1CCCC1=O	·	-7.9	·	·	·	-4.3
O=C(OC12CCCN(C1)/C(=C/c1cccc(Cl)c1)C2)C1CCCCC1 (stereo not drawn)	·	-1.4	·	·	·	3.1
C=CCN1CC(COCCCC)Oc2ccc(Cl)cc2S1(=O)=O (stereo not drawn)	·	2.7	·	·	·	6.4
CCOC(=O)C1=C(C(=O)OCC)C2N(Cc3ccc(C#N)cc3)c3ccccc3[C@@]23C[C@@H](C(=O)OC)N(S(=O)(=O)c2ccccc2)C3=N1 (stereo partly drawn)	·	-5.8	·	·	·	0.4
COc1cccc(N2CCN(c3ncnc4c3[nH]c3ccc(F)cc34)CC2C)c1 (stereo not drawn)	-22.9	85.4*	11.3	-20.1	36.4	9.4
O=C(/C=C/c1ccc(Cl)cc1)N1CCN(c2c(Cl)cccc2[N+](=O)[O-])CC1	31.5	6.0	3.4	-18.4	4.9	0.8
O=C(CCCN1C(=O)c2ccccc2C1=O)NCc1cccnc1	0.4	1.6	0.9	-41.6	12.3	-4.9
Cc1ccc(-c2nc3ccccc3c(=O)n2O)cc1	4.0	-1.7	131.9*	-19.8	0.8	4.5
COc1cc2c(cc1NC(=O)CSc1nnc(-c3ccccc3C)n1Cc1ccco1)oc1ccccc12	·	5.1	·	·	·	6.7
Cc1ccc(NC(=S)Nc2cccc3cnccc23)cc1C	-0.9	-0.5	377.1*	-20.0	6.4	3.5
Oc1c(Br)c(Br)c(Br)c(Br)c1Br	-6.4	·	30.7*	-4.7	·	·
Clc1ccc(C2=NCCN2)cc1	-8.4	-8.8	221.0*	-8.0	8.5	-19.6
CCCN(CCC)CCN1CCN(C(=O)[C@H](CCc2ccccc2)NC(=O)[C@H]2O[C@@H](n3cnc4c(N)ncnc43)[C@H](O)[C@@H]2O)CC1	·	-6.8	·	·	·	15.9
